In PubChem BioAssay (Tox21):
A number with no mark means an inactive call. Inconclusive results are not listed. Entries that show only a call come without a potency. Active and inactive are the calls of the source. Unless noted, calls follow the shape of the dose curve; as a rule, active = well fitted curve in the direction sought with a large enough effect in the repeat runs; inconclusive = weak or mixed curves; inactive = no such curve, though single readings can be large; an effect the other way counts as inactive or inconclusive.

What was measured:
[1] = A CellTox Green Cytotoxicity Assay to monitor cytotoxicity in HEK293 cells - 32 hour (AID 1224881); also: nearly all actives have a fitted effect of over 40% in size
Procedure, shortened: (§1)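 HEK293 cells, 600/well, were preincubated 5 hours and then exposed to compounds at 37 C for up to 40 hours. A cell-impermeant cyanine dye staining dead-cell DNA was read by fluorescence at 0, 8, 16, 24, 32 and 40 h time points.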

[2] = A CellTox Green Cytotoxicity Assay to monitor cytotoxicity in HepG2 cells - 0 hour (AID 1224882); also: nearly all actives have a fitted effect of over 35% in size
Procedure, shortened: (§2)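 HepG2 cells, 600/well, preincubated 5 h with CellTox Green dye, then exposed to Tox21 compounds in DMSO at 37 C for up to 40 h. Dead-cell DNA fluorescence read at the indicated time point.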

[3] = A CellTox Green Cytotoxicity Assay to monitor cytotoxicity in HepG2 cells - 32 hour (AID 1224883); also: nearly all actives have a fitted effect of over 50% in size; also: potency is read from the fitted curve at half-maximal effect
Procedure, shortened: as §2

[4] = A CellTox Green Cytotoxicity Assay to monitor cytotoxicity in HEK293 cells - 8 hour (AID 1224884); also: nearly all actives have a fitted effect of over 35% in size
Procedure, shortened: as §1

[5] = qHTS RealTime-Glo MT Cell Viability Assay in HepG2 cells - 16 hour (AID 1224885); also: nearly all actives have a fitted effect of over 50% in size
Procedure, shortened: (§3)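 Compound treatment began 5 h after plating HepG2 cells (600/well) with NanoLuc luciferase and prosubstrate. Plates stayed at 37 C for 40 h; luminescence was captured at six time points, 0 h through 40 h.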

[6] = qHTS RealTime-Glo MT Cell Viability Assay in HEK293 cells - 24 hour (AID 1224886); also: top concentration of the series differs between compounds; nearly all actives have a fitted effect of over 50% in size
Procedure, shortened: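 Quantitative high-throughput screen of the Tox21 10K library in HEK293: cells and RealTime-Glo reagents plated together, compound added at 5 h, luminescence monitored through 40 h at 37 C.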

[7] = qHTS RealTime-Glo MT Cell Viability Assay in HEK293 cells - 8 hour (AID 1224887); also: top concentration of the series differs between compounds; nearly all actives have a fitted effect of over 50% in size
Procedure, shortened: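 600 cells/well were plated with the nonlytic NanoLuc/prosubstrate reagent, pre-incubated 5 h, then given 23 nL of compound in DMSO. Incubation at 37 C for 40 h, with luminescence from viable-cell-reduced substrate read repeatedly from 0 h.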

[8] = A CellTox Green Cytotoxicity Assay to monitor cytotoxicity in HEK293 cells - 16 hour (AID 1224888); also: nearly all actives have a fitted effect of over 35% in size
Procedure, shortened: as §1

[9] = qHTS RealTime-Glo MT Cell Viability Assay in HepG2 cells - 0 hour (AID 1224889); also: nearly all actives have a fitted effect of over 50% in size
Procedure, shortened: as §3

[10] = A CellTox Green Cytotoxicity Assay to monitor cytotoxicity in HepG2 cells - 8 hour (AID 1224890); also: nearly all actives have a fitted effect of over 45% in size
Procedure, shortened: as §2

[11] = qHTS assay to identify small molecule antagonists of the estrogen receptor alpha (ER-alpha) signaling pathway using the BG1 cell line in the presence of 0.1 nM 17-beta-estradiol - cell viability counter screen (AID 1259241); also: nearly all actives have a fitted effect of over 40% in size
Procedure, shortened: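 Live-cell protease activity (CellTiter-Fluor fluorescence, 30 min) was read in the same wells after VM7Luc4E2 cells had been exposed to compounds with 0.1 nM 17beta-estradiol for 22 hr at 37C.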

[12] = qHTS assay to identify small molecule antagonists of the androgen receptor (AR) signaling pathway using the MDA cell line in the presence of 0.5 nM R1881 - cell viability counter screen (AID 1259242); also: nearly all actives have a fitted effect of over 45% in size
Procedure, shortened: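 MDA-kb2 cells (MMTV-luciferase, AR/GR responsive) were treated with compounds plus 0.5 nM R1881 (final) for 16 hr at 37C, 0% CO2. Viability was then read in the same wells as live-cell protease fluorescence (CellTiter-Fluor, 30 min).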

[13] = target: Androgen receptor (Homo sapiens) (UniProt P10275); assay: qHTS assay to identify small molecule antagonists of the androgen receptor (AR) signaling pathway using the MDA cell line in the presence of 0.5 nM R1881 (AID 1259243); also: nearly all actives have a fitted effect of over 50% in size; also: potency is read from the fitted curve at half-maximal effect
Androgen receptor (Homo sapiens), sequence (P10275 whole entry, looked up): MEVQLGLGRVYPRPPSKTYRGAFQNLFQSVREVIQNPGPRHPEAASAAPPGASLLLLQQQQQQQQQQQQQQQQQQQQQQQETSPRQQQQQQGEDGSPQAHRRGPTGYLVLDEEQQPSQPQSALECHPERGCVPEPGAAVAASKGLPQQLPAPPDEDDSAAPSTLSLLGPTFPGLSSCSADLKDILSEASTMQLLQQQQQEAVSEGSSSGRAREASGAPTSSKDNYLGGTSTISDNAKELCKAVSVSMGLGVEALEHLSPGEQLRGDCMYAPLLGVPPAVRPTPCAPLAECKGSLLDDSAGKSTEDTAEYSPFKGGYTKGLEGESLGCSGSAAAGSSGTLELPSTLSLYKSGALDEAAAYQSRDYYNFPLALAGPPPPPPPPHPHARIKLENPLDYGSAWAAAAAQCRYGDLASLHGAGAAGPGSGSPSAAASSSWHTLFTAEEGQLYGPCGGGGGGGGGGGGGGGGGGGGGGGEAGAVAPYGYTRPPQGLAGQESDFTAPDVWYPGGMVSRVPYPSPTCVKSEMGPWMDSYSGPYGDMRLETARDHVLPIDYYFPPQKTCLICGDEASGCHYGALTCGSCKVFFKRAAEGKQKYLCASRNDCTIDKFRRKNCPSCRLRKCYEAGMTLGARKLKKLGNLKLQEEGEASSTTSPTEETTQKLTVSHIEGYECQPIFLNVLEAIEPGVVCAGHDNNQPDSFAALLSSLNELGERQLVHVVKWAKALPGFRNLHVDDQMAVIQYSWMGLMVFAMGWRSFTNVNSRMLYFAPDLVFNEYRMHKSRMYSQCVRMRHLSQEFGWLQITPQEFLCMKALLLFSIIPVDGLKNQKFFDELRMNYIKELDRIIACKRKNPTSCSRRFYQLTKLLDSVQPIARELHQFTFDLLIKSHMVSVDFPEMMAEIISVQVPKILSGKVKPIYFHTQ
Procedure, shortened: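 MDA-kb2 cells (MMTV-luciferase, responsive to AR and GR) at 3,000/well, rested 5 h at 37C, 0% CO2, then given compounds plus 0.5 nM R1881 (final) for 16 hr. Luciferase read with ONE-Glo after 30 min at room temperature.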

[14] = target: Estrogen receptor (Homo sapiens) (UniProt P03372); assay: qHTS assay to identify small molecule antagonists of the estrogen receptor alpha (ER-alpha) signaling pathway using the BG1 cell line in the presence of 0.1 nM 17-beta-estradiol (AID 1259244); also: nearly all actives have a fitted effect of over 50% in size
Estrogen receptor (Homo sapiens), sequence (P03372 whole entry, looked up): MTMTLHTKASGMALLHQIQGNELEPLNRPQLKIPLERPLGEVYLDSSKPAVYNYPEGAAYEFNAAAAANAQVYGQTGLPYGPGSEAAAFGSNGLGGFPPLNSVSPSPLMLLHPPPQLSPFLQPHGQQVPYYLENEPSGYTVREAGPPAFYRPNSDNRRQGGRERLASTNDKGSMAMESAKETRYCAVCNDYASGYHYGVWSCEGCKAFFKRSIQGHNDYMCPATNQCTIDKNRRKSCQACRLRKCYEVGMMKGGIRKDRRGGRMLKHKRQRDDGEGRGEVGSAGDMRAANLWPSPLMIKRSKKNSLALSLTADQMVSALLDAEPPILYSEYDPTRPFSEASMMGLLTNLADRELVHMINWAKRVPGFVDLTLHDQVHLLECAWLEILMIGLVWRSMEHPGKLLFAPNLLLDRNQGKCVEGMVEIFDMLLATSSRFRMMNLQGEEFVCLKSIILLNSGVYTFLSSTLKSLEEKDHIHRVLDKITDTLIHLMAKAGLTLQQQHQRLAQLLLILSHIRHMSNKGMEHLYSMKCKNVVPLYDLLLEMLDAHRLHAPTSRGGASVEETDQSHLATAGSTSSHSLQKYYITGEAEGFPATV
Procedure, shortened: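 VM7Luc4E2 cells (endogenous full-length ER-alpha, 4×ERE-luciferase), kept 5 days in phenol red-free, charcoal-stripped FBS medium; 4,000 cells/well. Compounds added with 0.1 nM (final) 17beta-estradiol, 22 hr at 37C; luminescence read with ONE-Glo after 30 min.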

[15] = qHTS assay to identify small molecule phospholipidosis (PLD) inducers (AID 1259344; active = well fitted curve in the direction sought with a large enough effect; an effect the other way counts as inactive or inconclusive; also: potency is read from the fitted curve at half-maximal effect)
Procedure, shortened: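 Quantitative HTS in HepG2: compound plus LipidTOX Red dye for 24 h, paraformaldehyde fixation with Hoechst 33342, widefield high-content imaging; amiodarone as positive and DMSO as negative control.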

[16] = qHTS assay to identify small molecule HDAC inhibitors (AID 1259364); also: nearly all actives have a fitted effect of over 45% in size; also: potency is read from the fitted curve at half-maximal effect; as to activity change, negative = inhibition: top concentration of the series differs between compounds
Procedure, shortened: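 Wild-type HCT-116 cells, plated overnight at 37 C, exposed to compounds 2 hr at 37 C; luminogenic HDAC-Glo substrate then added 30 min at room temperature. Luminescence reports relative endogenous class I/II HDAC activity.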

[17] = qHTS assay to identify small molecule HDAC inhibitors - cell viability counter screen (AID 1259365); also: nearly all actives have a fitted effect of over 50% in size; also: potency is read from the fitted curve at half-maximal effect; as to activity change, negative = cytotoxicity: series mostly up to about 92 µM
Procedure, shortened: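 HCT-116 (wild type), 1,500 cells/well, overnight 37C/5% CO2; compound in DMSO 2hr; CellTiter-Glo 30min RT; luminescence read.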

[18] = qHTS assay to identify small molecule agonists of the sonic hedgehog signaling (Shh) pathway - cell viability counter screen (AID 1259366); also: nearly all actives have a fitted effect of over 50% in size; also: potency is read from the fitted curve at half-maximal effect
Procedure, shortened: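 CellTiter-Fluor fluorescence read-out, 1 hr at 37C, added after 23hr compound exposure. Cells: 3T3 Gli1-Luc, an NIH/3T3 clone with stably integrated Gli1-Luc reporter, plated 4hr before compound.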

[19] = qHTS assay to identify small molecule antagonists of the sonic hedgehog signaling (Shh) pathway - cell viability counter screen (AID 1259367); also: nearly all actives have a fitted effect of over 55% in size; also: potency is read from the fitted curve at half-maximal effect
Procedure, shortened: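 Seed 3T3 Gli1-Luc cells at 2,000 per well; incubate 4 hr; add compound in DMSO, then conditioned medium; incubate at 37C with 5% CO2; add CellTiter-Fluor after 23 hr; read fluorescence 1 hr later.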

[20] = qHTS assay to identify small molecule agonists of the sonic hedgehog signaling (Shh) pathway (AID 1259368; calls by dose curve;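 also: NIH/3T3-derived 3T3Gli1-Luc cells carrying a stable Gli1-driven firefly luciferase reporter; series mostly up to about 92 µM; nearly all actives have a fitted effect of over 15% in size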)
Procedure, shortened: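 NIH/3T3-derived 3T3Gli1-Luc cells with stably integrated Gli1-driven firefly luciferase, 2,000 cells/well, compounds added after 4 hr. Incubated 24 hr at 37C, 5% CO2; luminescence read after 30 min with luciferase reagent at room temperature.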

C/C(=C(\CCOP(=O)(O)O)SC(=O)c1ccccc1)N(C=O)Cc1cnc(C)nc1N
cytotoxicity increase [1]: -7.02% [at 6.97 µM]
cytotoxicity [2]: 4.51% [at 6.97 µM]
cytotoxicity increase [3]: -0.701% [at 6.97 µM]
cytotoxicity increase [4]: -3.85% [at 6.97 µM]
activity change, negative = cytotoxic [5]: 1.38% [at 6.97 µM]
activity change, negative = cytotoxicity [6]: 2.35% [at 6.97 µM]
activity change, negative = cytotoxicity [7]: 3.68% [at 6.97 µM]
activity change [8]: -2.42% [at 6.97 µM, active compounds read high]
activity change, negative = cytotoxicity [9]: 4.53% [at 6.97 µM]
cytotoxicity increase [10]: 0.403% [at 6.97 µM]
activity change, negative = cytotoxicity [11]: -4.04% [at 8.39 µM]
viability change, negative = cytotoxic [12]: 2.34% [at 8.39 µM]
activity, negative = inhibition [13]: 2.6% [at 8.39 µM]
activity change, negative = inhibition [14]: 5.19% [at 8.39 µM]
Potency [15]: inactive
activity change, negative = inhibition [16]: -1.49% [at 8.39 µM]
activity change, negative = cytotoxicity [17]: 6.82% [at 8.39 µM]
viability change, negative = cytotoxic [18]: -1.58% [at 8.39 µM]
viability change, negative = cytotoxic [19]: 0.0493% [at 8.39 µM]
activity change [20]: 0.138% [at 8.39 µM]

CN1CCC(=C2c3ccccc3Sc3ccccc32)CC1
Potency [1]: inactive
Potency [2]: inactive
Potency [3]: 23.9 µM (active)
Potency [4]: inactive
Potency [5]: inactive
Potency [6]: inactive
Potency [7]: inactive
Potency [8]: inactive
Potency [10]: inactive
Potency [12]: inactive
Potency [13]: 23.7 µM (active)
Potency [14]: inactive
Potency [15]: 10 µM (active)
Potency [16]: inactive
Potency [17]: inactive
Potency [18]: inactive
Potency [19]: inactive
outcome [20]: inactive

CCCCC(CC)COC(=O)CCCCCCCCC(=O)OCC(CC)CCCC (configuration not stated)
Potency [1]: inactive
Potency [2]: inactive
Potency [3]: inactive
Potency [4]: inactive
Potency [5]: inactive
Potency [6]: inactive
Potency [7]: inactive
Potency [8]: inactive
Potency [9]: inactive
Potency [10]: inactive
Potency [11]: inactive
Potency [12]: inactive
Potency [14]: inactive
Potency [16]: inactive
Potency [17]: inactive
Potency [18]: inactive
Potency [19]: inactive
outcome [20]: inactive

CCN(CC)c1ccc(C(=C2C=CC(=[N+](CC)CC)C=C2)c2cc(S(=O)(=O)O)ccc2S(=O)(=O)[O-])cc1
Potency [1]: inactive
Potency [2]: inactive
Potency [3]: inactive
Potency [4]: inactive
Potency [5]: inactive
Potency [6]: inactive
Potency [7]: inactive
Potency [8]: inactive
Potency [9]: inactive
Potency [13]: 7.5 µM (active)
Potency [16]: 9.44 µM (active)
Potency [17]: 11.9 µM (active)
outcome [20]: inactive

CCC(Cl)CCC(Cl)C(Cl)CC(Cl)C(Cl)C(Cl)CCl (configuration not stated)
Potency [1]: inactive
Potency [2]: inactive
Potency [3]: inactive
Potency [4]: inactive
Potency [5]: inactive
Potency [6]: inactive
Potency [7]: inactive
Potency [8]: inactive
Potency [9]: inactive
Potency [10]: inactive
Potency [12]: inactive
Potency [16]: inactive
Potency [17]: inactive
Potency [18]: inactive
Potency [19]: inactive
outcome [20]: inactive

c1ccc(-c2ccccn2)nc1
Potency [1]: inactive
Potency [2]: inactive
Potency [3]: inactive
Potency [4]: inactive
Potency [5]: inactive
Potency [6]: inactive
Potency [7]: inactive
Potency [8]: inactive
Potency [9]: inactive
Potency [10]: inactive
Potency [11]: inactive
Potency [12]: inactive
Potency [13]: inactive
Potency [16]: inactive
Potency [17]: inactive
Potency [18]: inactive
Potency [19]: inactive
outcome [20]: inactive

NCCCN1CCOCC1
Potency [1]: inactive
Potency [2]: inactive
Potency [3]: inactive
Potency [4]: inactive
Potency [5]: inactive
Potency [6]: inactive
Potency [7]: inactive
Potency [8]: inactive
Potency [9]: inactive
Potency [11]: inactive
Potency [12]: inactive
Potency [13]: inactive
Potency [14]: inactive
Potency [16]: inactive
Potency [17]: inactive
Potency [18]: inactive
Potency [19]: inactive
outcome [20]: inactive

O=C(O)c1ccco1
Potency [1]: inactive
Potency [2]: inactive
Potency [3]: inactive
Potency [4]: inactive
Potency [5]: inactive
Potency [6]: inactive
Potency [7]: inactive
Potency [8]: inactive
Potency [9]: inactive
Potency [10]: inactive
Potency [11]: inactive
Potency [12]: inactive
Potency [16]: inactive
Potency [17]: inactive
Potency [18]: inactive
Potency [19]: inactive
outcome [20]: inactive

O=C1c2ccccc2S(=O)(=O)N1CCCCN1CCN(c2ncccn2)CC1
Potency [1]: inactive
Potency [2]: inactive
Potency [3]: inactive
Potency [4]: inactive
Potency [5]: inactive
Potency [6]: inactive
Potency [7]: inactive
Potency [8]: inactive
Potency [9]: inactive
Potency [10]: inactive
Potency [12]: inactive
Potency [15]: inactive
Potency [16]: inactive
Potency [17]: inactive
Potency [18]: inactive
Potency [19]: inactive
outcome [20]: inactive

CCC(C)(C)CC
Potency [1]: inactive
Potency [2]: inactive
Potency [3]: inactive
Potency [4]: inactive
Potency [5]: inactive
Potency [6]: inactive
Potency [7]: inactive
Potency [8]: inactive
Potency [9]: inactive
Potency [10]: inactive
Potency [11]: inactive
Potency [12]: inactive
Potency [16]: inactive
Potency [17]: inactive
Potency [18]: inactive
Potency [19]: inactive
outcome [20]: inactive

C[Si](C)(CCCN)O[Si](C)(C)CCCN
Potency [1]: inactive
Potency [2]: inactive
Potency [3]: inactive
Potency [4]: inactive
Potency [5]: inactive
Potency [6]: inactive
Potency [7]: inactive
Potency [8]: inactive
Potency [9]: inactive
Potency [11]: inactive
Potency [12]: inactive
Potency [16]: inactive
Potency [17]: inactive
Potency [18]: inactive
Potency [19]: inactive
outcome [20]: inactive

CCC(C)O (configuration not stated)
Potency [1]: inactive
Potency [2]: inactive
Potency [3]: inactive
Potency [4]: inactive
Potency [5]: inactive
Potency [6]: inactive
Potency [7]: inactive
Potency [8]: inactive
Potency [9]: inactive
Potency [10]: inactive
Potency [12]: inactive
Potency [16]: inactive
Potency [17]: inactive
Potency [18]: inactive
Potency [19]: inactive
outcome [20]: inactive

Cc1oc(-c2ccccc2)nc1CCOc1cccc2c1ccn2CCC(=O)O
Potency [1]: inactive
Potency [2]: inactive
Potency [3]: inactive
Potency [4]: inactive
Potency [5]: inactive
Potency [6]: inactive
Potency [7]: inactive
Potency [8]: inactive
Potency [12]: inactive
Potency [14]: inactive
Potency [16]: inactive
Potency [17]: inactive
Potency [18]: 21.7 µM (active)
Potency [19]: 6.86 µM (active)
outcome [20]: inactive

CCCC(=O)Nc1ccc(O)c(C(C)=O)c1
Potency [1]: inactive
Potency [2]: inactive
Potency [3]: inactive
Potency [4]: inactive
Potency [5]: inactive
Potency [6]: inactive
Potency [7]: inactive
Potency [8]: inactive
Potency [9]: inactive
Potency [10]: inactive
Potency [11]: inactive
Potency [12]: inactive
Potency [14]: inactive
Potency [16]: inactive
Potency [17]: inactive
Potency [18]: inactive
Potency [19]: inactive
outcome [20]: inactive
